# Source: PubChem BioAssay (NCATS)
# Several values for one entry are separate records, joined by “and”; a condition that tells them apart may be missing. Equal entries are not always repeated. Results filed as inconclusive are left out. Activity calls are given as the source filed them. Unless noted, calls come from the whole dose curve; as a rule, active = well fitted curve in the direction sought with a large enough effect; inconclusive = small, poorly fitted or top-dose-only effect, or another doubt; inactive = no such curve, though single readings can be large; an effect the other way counts as inactive or inconclusive.
# What was measured:
# [1] = molecular target: Cytochrome P450 2C9 (Homo sapiens) (UniProt P11712); test: Cytochrome P450 family 2 subfamily C member 9 (CYP2C9) small molecule antagonists: luciferase biochemical (cell-free) qHTS assay (AID 1645842; active = well fitted curve in the direction sought with a large enough effect in the repeat runs; an effect the other way counts as inactive or inconclusive; note: nearly all actives have a fitted effect of over 55% in size; note: potency is the fitted concentration of half-maximal effect)
# Outline: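 P450-Glo CYP2C9 system: proluciferin substrate with enzyme in mix containing 0.4% BSA, 10 min at room temperature, then NADPH regeneration solution added and incubated 1 h at 37C. Detection reagent stopped reaction; luminescence read after 20 min as RLU.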
# [2] = Primary qHTS for inhibitors of nuclear receptor binding SET domain protein 2 (NSD2) in an isogenic RCH-ACV NSD2 p.E1099K mutant (9B) (AID 1645876); note: nearly all actives have a fitted effect of over 70% in size; note: potency is the fitted concentration of half-maximal effect
# [3] = Primary qHTS for inhibitors of nuclear receptor binding SET domain protein 2 (NSD2) in an RCH-ACV wild type WT cells (2C) (AID 1645877); note: nearly all actives have a fitted effect of over 70% in size; note: potency is the fitted concentration of half-maximal effect
# [4] = molecular target: Glutathione peroxidase 1 (Homo sapiens) (UniProt P07203); test: Primary qHTS Assay for Inhibitors of Recombinant Selenoprotein Glutathione Peroxidase 1 (GPX1) (AID 1845191); note: nearly all actives have a fitted effect of over 65% in size
# Outline: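 NADPH consumption tracked by fluorescence at 340/450 nm between t=0 and t=15 min, room temperature. Final mix: 10 nM GPX1, 100 nM glutathione reductase, 1 mM GSH, 0.5 mM NADPH, 0.5 mM cumene hydroperoxide, 0.01% BSA; 30 min compound–enzyme preincubation.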
# [5] = NCATS anti-infectives library activity on HEK293 viability as a counter-qHTS vs the C. elegans viability qHTS (AID 1745854)
# Outline: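 Cytotoxicity counter-screen to a worm viability qHTS: CellTiter-Glo luminescence read 10 min after reagent addition. Compounds (final up to 41.7 uM, a 1:5 dilution series) incubated 24 hr at 37C with 1,500 HEK293 cells per well; digitonin control.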
# [6] = molecular target: N-terminal Xaa-Pro-Lys N-methyltransferase 1 (Homo sapiens) (UniProt Q9BV86); test: Confirmatory qHTS for Inhibitors of N-terminal methyltransferase 1 (NTMT1): MTaseGlo Assay (AID 1645874);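 note: luminescence from SAH made as NTMT1 methylates SPKRIA peptide using SAM; series mostly up to about 100 µM; nearly all actives have a fitted effect of over 65% in size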
# Outline: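 Room-temperature NTMT1 reaction, 30 min, with 100 uM SAM and 1 uM SPKRIA substrate; enzyme 125 nM. Read-out: MTase-Glo luminescence, normalized to no-enzyme and DMSO controls.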
# [7] = molecular target: Papain (Carica papaya) (UniProt P00784); test: Primary qHTS assay for inhibitors of the protease papain (AID 1645873);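 note: papain turnover of Z-FR-AMC read as the AMC fluorescence gain over 10 min; series mostly up to about 50 µM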
# [8] = molecular target: Metallo-beta-lactamase type 2 (Klebsiella pneumoniae) (UniProt C7C422); test: qHTS to identify inhibitors of the New Delhi Metallo-beta-lactamase (NDM): assay validation screen against the NCATS LOPAC Collection (AID 1794843);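 note: nitrocefin turnover by NDM-1 measured as 485 nm absorbance at plateau; series mostly up to about 38 µM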
# Outline: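 Nitrocefin hydrolysis (50 uM substrate stock) by NDM-1, 2 nM final, was followed by 485 nm absorbance after compound preincubation; buffer was 50 mM HEPES pH 7.0, 1 uM ZnSO4, 0.01% Tween20.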
# Sequence of Cytochrome P450 2C9 (Homo sapiens) (P11712 whole entry, looked up): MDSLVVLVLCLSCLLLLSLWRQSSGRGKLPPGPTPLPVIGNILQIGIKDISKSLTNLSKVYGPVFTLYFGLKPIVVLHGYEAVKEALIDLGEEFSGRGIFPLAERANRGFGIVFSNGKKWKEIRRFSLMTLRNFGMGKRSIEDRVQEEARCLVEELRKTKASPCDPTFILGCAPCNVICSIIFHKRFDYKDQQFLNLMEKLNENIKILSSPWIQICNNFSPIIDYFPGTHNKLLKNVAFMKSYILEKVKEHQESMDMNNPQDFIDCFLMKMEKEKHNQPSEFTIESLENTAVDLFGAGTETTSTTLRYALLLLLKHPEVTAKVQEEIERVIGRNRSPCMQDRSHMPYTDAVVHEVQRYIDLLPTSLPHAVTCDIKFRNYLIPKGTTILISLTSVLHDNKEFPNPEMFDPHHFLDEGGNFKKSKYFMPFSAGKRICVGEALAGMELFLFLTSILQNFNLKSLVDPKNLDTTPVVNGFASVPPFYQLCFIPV
# Sequence of Glutathione peroxidase 1 (Homo sapiens) (P07203 whole entry, looked up): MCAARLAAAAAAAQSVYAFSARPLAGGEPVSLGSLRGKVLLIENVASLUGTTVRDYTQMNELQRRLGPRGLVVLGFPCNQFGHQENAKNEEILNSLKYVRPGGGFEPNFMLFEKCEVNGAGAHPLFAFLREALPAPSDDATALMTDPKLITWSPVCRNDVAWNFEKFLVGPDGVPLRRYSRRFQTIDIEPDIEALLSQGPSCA
# Sequence of N-terminal Xaa-Pro-Lys N-methyltransferase 1 (Homo sapiens) (Q9BV86 whole entry, looked up): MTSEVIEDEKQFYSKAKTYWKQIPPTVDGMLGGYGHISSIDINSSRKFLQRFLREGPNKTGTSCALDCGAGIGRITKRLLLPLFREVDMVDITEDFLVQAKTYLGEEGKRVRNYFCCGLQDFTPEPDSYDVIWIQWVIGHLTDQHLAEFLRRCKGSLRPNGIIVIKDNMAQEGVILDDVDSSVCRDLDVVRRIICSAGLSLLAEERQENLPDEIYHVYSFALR
# Sequence of Metallo-beta-lactamase type 2 (Klebsiella pneumoniae) (C7C422 whole entry, looked up): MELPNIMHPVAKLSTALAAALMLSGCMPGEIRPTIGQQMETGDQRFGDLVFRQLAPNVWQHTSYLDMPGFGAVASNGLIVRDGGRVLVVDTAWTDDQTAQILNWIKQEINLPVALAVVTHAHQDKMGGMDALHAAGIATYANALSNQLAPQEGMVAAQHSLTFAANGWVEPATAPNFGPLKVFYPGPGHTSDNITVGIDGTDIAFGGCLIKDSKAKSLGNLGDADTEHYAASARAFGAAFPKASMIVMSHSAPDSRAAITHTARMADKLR
# Sequence of Papain (Carica papaya) (P00784 whole entry, looked up): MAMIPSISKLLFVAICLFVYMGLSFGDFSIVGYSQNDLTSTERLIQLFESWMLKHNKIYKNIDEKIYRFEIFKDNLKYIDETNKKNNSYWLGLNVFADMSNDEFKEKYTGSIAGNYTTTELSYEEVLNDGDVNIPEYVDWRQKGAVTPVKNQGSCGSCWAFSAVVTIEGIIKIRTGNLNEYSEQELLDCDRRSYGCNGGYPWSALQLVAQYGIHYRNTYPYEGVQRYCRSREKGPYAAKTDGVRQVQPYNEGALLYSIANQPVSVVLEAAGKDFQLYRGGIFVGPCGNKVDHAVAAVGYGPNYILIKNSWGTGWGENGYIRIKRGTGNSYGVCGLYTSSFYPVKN
compound,measurement,setting,value
CCOc1cc(C(=O)N2CCC(N3CCN(C)CC3)CC2)ccc1Nc1ncc2c(n1)N(C1CCCC1)c1ccccc1C(=O)N2C,Potency,[1],inactive
same,Potency,[2],1.15 µM (active) and 1.86 µM (active)
same,Potency,[3],1.29 µM (active) and 1.66 µM (active)
same,Potency,[4],inactive
CNS(=O)(=O)c1ccccc1Nc1nc(Nc2ccc(N3CCN(C)CC3)cc2OC)ncc1Cl,Potency,[1],3.38 µM (active)
same,Potency,[2],578 nM (active)
same,Potency,[3],649 nM (active)
same,Potency,[4],inactive
CC(C)S(=O)(=O)NC[C@H](C)c1ccc(NC(=O)c2cc(F)cc(F)c2)cc1,Potency,[1],7.56 µM (active)
same,Potency,[2],inactive
same,Potency,[3],inactive
same,Potency,[4],inactive
CCOCc1nc2c(N)nc3ccccc3c2n1CC(C)(C)O,Potency,[1],inactive
same,Potency,[2],inactive
same,Potency,[5],inactive
same,Potency,[4],inactive
CCC(C(=O)O)c1ccc(N2Cc3ccccc3C2=O)cc1 (stereo not given),Potency,[1],inactive
same,Potency,[2],inactive
same,Potency,[3],inactive
O=C(NCc1cccc(O)c1)c1cc2cc(F)ccc2[nH]1,Potency,[1],13.5 µM (active)
same,Potency,[2],18300 nM (active)
same,Potency,[3],20500 nM (active)
same,Potency,[4],inactive
c1cc(Nc2cc(C3CC3)[nH]n2)nc(Nc2ccc3nc[nH]c3c2)n1,Potency,[1],9.52 µM (active)
same,Potency,[2],417 nM (active)
same,Potency,[3],468 nM (active)
same,Potency,[4],inactive
CC(C)NCC(C(=O)N1CCN(c2ncnc3c2C(C)CC3O)CC1)c1ccc(Cl)cc1 (stereo not given),Potency,[1],inactive
same,Potency,[2],1830 nM (active)
same,Potency,[3],2300 nM (active)
same,Potency,[4],inactive
CNC(=O)c1ccccc1Nc1cc(Nc2ccc(N3CCOCC3)cc2OC)ncc1C(F)(F)F,Potency,[1],4.25 µM (active)
same,Potency,[6],inactive
same,Potency,[2],2900 nM (active)
same,Potency,[3],2900 nM (active)
same,Potency,[4],inactive
COc1ccc(Cl)c(Nc2nc3ccccc3nc2NS(=O)(=O)c2cccc(NC(=O)C(C)(C)N)c2)c1,Potency,[1],2.68 µM (active)
same,Potency,[2],3.65 µM (active) and 5.9 µM (active)
same,Potency,[3],4.09 µM (active) and 8.33 µM (active)
same,Potency,[4],inactive
Cc1nc(NC(=O)N2CCCC2C(N)=O)sc1-c1csc(C(C)(C)C)n1 (stereo not given),Potency,[1],inactive
same,Potency,[2],4590 nM (active)
same,Potency,[3],4090 nM (active)
same,Potency,[4],inactive
COc1cc(Br)c(Nc2nc(-c3c(C)nc4ncccn34)cs2)c(Br)c1,Potency,[1],8.49 µM (active)
same,Potency,[2],1450 nM (active)
same,Potency,[3],2050 nM (active)
same,Potency,[4],inactive
CC[C@H](CO)Nc1nc(NCc2ccc(-c3ccccn3)cc2)c2ncn(C(C)C)c2n1,Potency,[1],0.19 µM (active)
same,Potency,[2],459 nM (active)
same,Potency,[3],230 nM (active)
same,Potency,[4],inactive
O=C(CSc1nc2c(c(=O)n1-c1ccccc1)SCC2)Nc1ccc(-c2ccccc2)cn1,Potency,[1],0.379 µM (active)
same,Potency,[2],36.5 nM (active)
same,Potency,[3],32.5 nM (active)
same,Potency,[4],inactive
O=C(NCc1ccc(S(=O)(=O)c2cc(F)cc(F)c2)cc1)c1ccc2nccn2c1,Potency,[1],inactive
same,Potency,[2],inactive
same,Potency,[3],inactive
same,Potency,[4],inactive
CCOC(=O)c1sc(NC(=O)[C@H](C(C)C)n2c(=O)[nH]c3ccccc3c2=O)nc1C,Potency,[1],4.77 µM (active)
same,Potency,[4],inactive
CC[C@]1(O)CC2CN(CCc3c([nH]c4ccccc34)[C@@](C(=O)OC)(c3cc4c(cc3OC)N(C)[C@H]3[C@@](O)(C(=O)OC)[C@H](OC(C)=O)[C@]5(CC)C=CCN6CC[C@]43[C@@H]65)C2)C1 (stereo not given in full),outcome,[7],inactive
same,Potency,[2],57.8 nM (active) and 417 nM (active)
same,Potency,[3],45.9 nM (active) and 372 nM (active)
same,outcome,[8],inactive
same,Potency,[4],inactive
Cc1c(CN2CCN(C(=O)C(C)O)CC2)sc2c(N3CCOCC3)nc(-c3cnc(N)nc3)nc12 (stereo not given),Potency,[2],57.8 nM (active)
same,Potency,[3],45.9 nM (active)
O=c1[nH]ccc2cc(OC3CCNCC3)ccc12,Potency,[1],inactive
same,Potency,[4],inactive
CCC1C(=O)N(C)c2cnc(Nc3ccc(C(=O)NC4CCC(N5CCN(CC6CC6)CC5)CC4)cc3OC)nc2N1C(C)C (stereo not given),Potency,[2],18.3 nM (active)
same,Potency,[3],25.8 nM (active)
CC(=O)O[C@H]1C(=O)[C@@]2(C)[C@H]([C@H](OC(=O)c3ccccc3)[C@]3(O)C[C@H](OC(=O)[C@H](O)[C@@H](NC(=O)c4ccccc4)c4ccccc4)C(C)=C1C3(C)C)[C@]1(OC(C)=O)CO[C@@H]1C[C@@H]2O,Potency,[2],6.9 nM (active)
Cc1cn(C2C=CC(CO)O2)c(=O)[nH]c1=O (stereo not given),Potency,[2],inactive
COc1cc(C2c3cc4c(c(O)c3CC(CO)C2C(=O)O)OCO4)cc(OC)c1O (stereo not given),Potency,[2],2520 nM (active)
same,Potency,[3],2000 nM (active)
C=CC(=O)Nc1cc(Nc2ncc(Cl)c(-c3c[nH]c4ccccc34)n2)c(OC)cc1N(C)CCN(C)C,Potency,[1],9.52 µM (active)
same,Potency,[4],inactive
Nc1ncnc2c1nc(N)n2[C@@H]1O[C@H](CO)[C@@H](O)[C@H]1O,Potency,[6],inactive
same,Potency,[2],1450 nM (active)
same,Potency,[3],649 nM (active)
same,Potency,[4],inactive
O=S(=O)(c1ccccc1)c1cnc2c(N3CCNCC3)cccc2c1,Potency,[1],0.338 µM (active)
same,Potency,[4],inactive
